# Reference: paper PMC7862700, “An all-to-all approach to the identification of sequence-specific readers for epigenetic DNA modifications on cytosine”
# Key:
# Experiment in all cases: DAPPL (digital affinity profiling via proximity ligation, sequencing); 10 mM Tris-HCl pH 7.5, 50 mM NaCl, 1 mM DTT, 4% glycerol, room temperature, 30 min; GST-TFs on glutathione beads, 16-mer random dsDNA library, 0.1% formaldehyde crosslink after washing; high values mean tight binding
# FLI1 = target: T1, FLI1 (Homo sapiens, UniProt Q01543 1-452); conditions: protein: recombinant; tags: N-terminal GST; dsDNA, one strand shown
# T1 sequence: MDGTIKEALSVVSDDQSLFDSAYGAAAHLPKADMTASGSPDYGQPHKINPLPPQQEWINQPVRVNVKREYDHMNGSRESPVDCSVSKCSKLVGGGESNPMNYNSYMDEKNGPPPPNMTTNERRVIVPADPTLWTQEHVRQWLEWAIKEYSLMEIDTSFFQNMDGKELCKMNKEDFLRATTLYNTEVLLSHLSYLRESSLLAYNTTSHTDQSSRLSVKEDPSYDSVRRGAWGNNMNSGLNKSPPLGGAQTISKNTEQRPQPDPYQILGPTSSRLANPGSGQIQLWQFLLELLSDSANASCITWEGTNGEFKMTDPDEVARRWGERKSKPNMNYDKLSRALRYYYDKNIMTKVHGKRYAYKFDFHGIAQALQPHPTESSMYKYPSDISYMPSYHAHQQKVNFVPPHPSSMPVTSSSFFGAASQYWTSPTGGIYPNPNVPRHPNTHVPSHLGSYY
# How it was run: (§1)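 A tag-only sample was pooled with DNA-barcoded human transcription factors that had been expressed in yeast as GST fusions and captured on glutathione beads. The pools were incubated for 30 min at room temperature with 200 nmole of a random double-stranded 16-mer DNA library in Tris/NaCl/DTT/glycerol buffer, then washed, crosslinked with 0.1% formaldehyde, proximity-ligated (BsaI/T4 ligase, 1 h, 37 °C), PCR-amplified and sequenced on an Illumina NextSeq500. Binding signal is each hexamer's read frequency for a factor divided by its frequency for the tag-only sample.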
# ELK1 = target: T2, ELK1 (Homo sapiens, UniProt P19419 1-428); conditions: protein: recombinant; tags: N-terminal GST; dsDNA, one strand shown
# T2 sequence: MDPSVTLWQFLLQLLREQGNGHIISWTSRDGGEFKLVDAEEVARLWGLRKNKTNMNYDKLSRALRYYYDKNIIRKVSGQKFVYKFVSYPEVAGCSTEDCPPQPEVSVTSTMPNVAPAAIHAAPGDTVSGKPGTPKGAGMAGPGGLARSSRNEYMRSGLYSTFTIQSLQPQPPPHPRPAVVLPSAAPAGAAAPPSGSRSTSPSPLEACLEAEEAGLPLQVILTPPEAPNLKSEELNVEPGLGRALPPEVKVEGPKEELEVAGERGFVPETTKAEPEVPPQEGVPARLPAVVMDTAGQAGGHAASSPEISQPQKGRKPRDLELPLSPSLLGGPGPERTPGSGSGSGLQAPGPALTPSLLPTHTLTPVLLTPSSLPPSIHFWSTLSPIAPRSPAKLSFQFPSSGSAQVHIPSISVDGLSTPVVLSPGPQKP
# How it was run: as §1
# GABPA = target: T3, GABPA (Homo sapiens, UniProt Q06546 1-454); conditions: protein: recombinant; tags: N-terminal GST; dsDNA, one strand shown
# T3 sequence: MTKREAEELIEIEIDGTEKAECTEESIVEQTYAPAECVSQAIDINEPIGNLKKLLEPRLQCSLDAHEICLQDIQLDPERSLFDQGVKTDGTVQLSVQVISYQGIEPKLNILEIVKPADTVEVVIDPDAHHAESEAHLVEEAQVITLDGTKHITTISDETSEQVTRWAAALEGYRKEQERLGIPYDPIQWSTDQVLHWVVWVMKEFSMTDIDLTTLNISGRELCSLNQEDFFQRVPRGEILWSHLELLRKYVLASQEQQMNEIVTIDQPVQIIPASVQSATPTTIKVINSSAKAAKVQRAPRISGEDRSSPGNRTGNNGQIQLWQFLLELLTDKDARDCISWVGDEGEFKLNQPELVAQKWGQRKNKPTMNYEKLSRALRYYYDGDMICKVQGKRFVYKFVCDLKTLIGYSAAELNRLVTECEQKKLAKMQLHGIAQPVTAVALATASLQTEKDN
# How it was run: as §1
# ERG = target: T4, ERG (Homo sapiens, UniProt P11308 1-479); conditions: protein: recombinant; tags: N-terminal GST; dsDNA, one strand shown
# T4 sequence: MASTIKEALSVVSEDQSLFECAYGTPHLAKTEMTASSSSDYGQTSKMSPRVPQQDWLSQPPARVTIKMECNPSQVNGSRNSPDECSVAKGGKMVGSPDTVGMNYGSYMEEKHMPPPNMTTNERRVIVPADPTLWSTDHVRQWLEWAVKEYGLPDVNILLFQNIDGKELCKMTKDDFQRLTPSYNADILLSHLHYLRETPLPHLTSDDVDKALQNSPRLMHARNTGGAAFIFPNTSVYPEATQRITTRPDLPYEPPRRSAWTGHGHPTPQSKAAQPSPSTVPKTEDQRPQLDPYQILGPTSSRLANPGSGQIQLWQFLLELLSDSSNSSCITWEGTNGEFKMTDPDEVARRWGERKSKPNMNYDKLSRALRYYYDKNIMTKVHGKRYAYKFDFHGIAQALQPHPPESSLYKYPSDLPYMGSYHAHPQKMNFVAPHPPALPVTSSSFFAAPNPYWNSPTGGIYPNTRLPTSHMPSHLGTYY
# How it was run: as §1
# ELF1 = ELF1 (Homo sapiens, UniProt P32519 1-619); conditions: protein: recombinant; tags: N-terminal GST; dsDNA, one strand shown
# Sequence of ELF1 (P32519 whole entry): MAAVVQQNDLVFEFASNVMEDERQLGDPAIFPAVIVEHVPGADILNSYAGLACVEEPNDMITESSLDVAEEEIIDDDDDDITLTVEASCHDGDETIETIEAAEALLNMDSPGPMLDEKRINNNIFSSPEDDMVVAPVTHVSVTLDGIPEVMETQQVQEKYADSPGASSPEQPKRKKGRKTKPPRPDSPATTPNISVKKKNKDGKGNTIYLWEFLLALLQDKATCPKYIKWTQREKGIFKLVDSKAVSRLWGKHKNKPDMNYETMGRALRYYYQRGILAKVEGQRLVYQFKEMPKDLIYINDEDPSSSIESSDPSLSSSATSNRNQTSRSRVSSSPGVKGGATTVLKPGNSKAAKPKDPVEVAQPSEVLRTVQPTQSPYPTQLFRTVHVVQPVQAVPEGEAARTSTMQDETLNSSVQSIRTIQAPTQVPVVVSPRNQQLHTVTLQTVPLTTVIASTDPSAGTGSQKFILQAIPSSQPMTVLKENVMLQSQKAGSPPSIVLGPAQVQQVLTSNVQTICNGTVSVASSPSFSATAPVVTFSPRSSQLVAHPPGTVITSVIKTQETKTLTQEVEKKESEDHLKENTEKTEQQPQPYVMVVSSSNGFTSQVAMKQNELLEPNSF
# How it was run: as §1
# EHF = target: T5, EHF (Homo sapiens, UniProt Q9NZC4 1-300); conditions: protein: recombinant; tags: N-terminal GST; dsDNA, one strand shown
# T5 sequence: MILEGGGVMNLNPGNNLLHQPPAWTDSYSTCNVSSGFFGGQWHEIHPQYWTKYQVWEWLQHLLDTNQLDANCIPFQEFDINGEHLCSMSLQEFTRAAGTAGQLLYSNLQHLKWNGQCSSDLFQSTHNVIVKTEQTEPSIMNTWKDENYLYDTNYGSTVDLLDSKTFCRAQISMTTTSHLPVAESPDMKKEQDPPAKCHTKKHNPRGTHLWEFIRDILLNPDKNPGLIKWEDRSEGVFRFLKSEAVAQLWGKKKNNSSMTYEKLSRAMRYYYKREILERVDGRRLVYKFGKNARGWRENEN
# How it was run: as §1
# SPI1 = SPI1 (Homo sapiens, UniProt P17947 1-270); conditions: protein: recombinant; tags: N-terminal GST; dsDNA, one strand shown
# How it was run: as §1
# SPIB = SPIB (Homo sapiens, UniProt Q01892 1-262); conditions: protein: recombinant; tags: N-terminal GST; dsDNA, one strand shown
# Sequence of SPIB (Q01892 whole entry): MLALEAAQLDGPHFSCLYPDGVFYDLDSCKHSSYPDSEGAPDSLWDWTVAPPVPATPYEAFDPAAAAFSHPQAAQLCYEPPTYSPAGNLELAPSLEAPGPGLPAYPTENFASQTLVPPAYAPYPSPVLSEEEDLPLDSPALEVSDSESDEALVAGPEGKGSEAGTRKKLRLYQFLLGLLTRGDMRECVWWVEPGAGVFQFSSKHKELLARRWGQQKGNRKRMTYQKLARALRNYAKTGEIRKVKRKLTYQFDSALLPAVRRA
# How it was run: as §1
# ELK3 = target: T6, ELK3 (Homo sapiens, UniProt P41970 1-407); conditions: protein: recombinant; tags: N-terminal GST; dsDNA, one strand shown
# T6 sequence: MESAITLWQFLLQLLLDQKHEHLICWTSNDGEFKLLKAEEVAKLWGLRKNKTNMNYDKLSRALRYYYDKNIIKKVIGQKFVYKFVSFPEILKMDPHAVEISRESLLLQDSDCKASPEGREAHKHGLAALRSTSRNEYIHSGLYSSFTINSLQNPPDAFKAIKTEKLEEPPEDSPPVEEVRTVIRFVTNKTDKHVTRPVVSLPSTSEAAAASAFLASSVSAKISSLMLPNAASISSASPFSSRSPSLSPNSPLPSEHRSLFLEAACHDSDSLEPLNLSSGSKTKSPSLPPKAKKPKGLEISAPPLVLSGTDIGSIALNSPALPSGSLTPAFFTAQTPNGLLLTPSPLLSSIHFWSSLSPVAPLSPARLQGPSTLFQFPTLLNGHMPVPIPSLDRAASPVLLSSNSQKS
# How it was run: as §1
# FEV = target: T7, FEV (Homo sapiens, UniProt Q99581 1-238); conditions: protein: recombinant; tags: N-terminal GST; dsDNA, one strand shown
# T7 sequence: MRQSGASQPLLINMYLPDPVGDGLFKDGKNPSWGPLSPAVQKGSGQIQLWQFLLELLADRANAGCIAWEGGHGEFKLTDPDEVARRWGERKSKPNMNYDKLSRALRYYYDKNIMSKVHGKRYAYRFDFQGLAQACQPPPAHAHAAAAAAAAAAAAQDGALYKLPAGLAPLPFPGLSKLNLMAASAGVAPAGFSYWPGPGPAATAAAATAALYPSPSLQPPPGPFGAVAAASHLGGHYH
# How it was run: as §1
# ETV5 = ETV5 (Homo sapiens, UniProt P41161 1-510); conditions: protein: recombinant; tags: N-terminal GST; dsDNA, one strand shown
# Sequence of ETV5 (P41161 whole entry): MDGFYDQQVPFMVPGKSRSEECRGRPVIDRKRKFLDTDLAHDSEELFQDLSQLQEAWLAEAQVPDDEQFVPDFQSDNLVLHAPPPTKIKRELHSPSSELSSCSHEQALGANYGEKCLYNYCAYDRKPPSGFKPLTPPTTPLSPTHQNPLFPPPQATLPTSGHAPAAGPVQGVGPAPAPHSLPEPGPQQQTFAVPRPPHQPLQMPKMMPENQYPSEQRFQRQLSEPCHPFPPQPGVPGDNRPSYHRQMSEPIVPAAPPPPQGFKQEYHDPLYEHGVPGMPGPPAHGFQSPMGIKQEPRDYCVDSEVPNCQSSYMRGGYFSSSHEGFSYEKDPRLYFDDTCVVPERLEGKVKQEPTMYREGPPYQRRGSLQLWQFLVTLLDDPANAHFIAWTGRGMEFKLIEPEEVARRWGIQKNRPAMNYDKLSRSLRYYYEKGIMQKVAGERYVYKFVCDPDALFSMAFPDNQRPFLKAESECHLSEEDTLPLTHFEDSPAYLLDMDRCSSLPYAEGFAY
# How it was run: as §1
# HSF1 = HSF1 (Homo sapiens, UniProt Q00613 1-529); conditions: protein: recombinant; tags: N-terminal GST; chain copies: 3; dsDNA, one strand shown
# Sequence of HSF1 (Q00613 whole entry): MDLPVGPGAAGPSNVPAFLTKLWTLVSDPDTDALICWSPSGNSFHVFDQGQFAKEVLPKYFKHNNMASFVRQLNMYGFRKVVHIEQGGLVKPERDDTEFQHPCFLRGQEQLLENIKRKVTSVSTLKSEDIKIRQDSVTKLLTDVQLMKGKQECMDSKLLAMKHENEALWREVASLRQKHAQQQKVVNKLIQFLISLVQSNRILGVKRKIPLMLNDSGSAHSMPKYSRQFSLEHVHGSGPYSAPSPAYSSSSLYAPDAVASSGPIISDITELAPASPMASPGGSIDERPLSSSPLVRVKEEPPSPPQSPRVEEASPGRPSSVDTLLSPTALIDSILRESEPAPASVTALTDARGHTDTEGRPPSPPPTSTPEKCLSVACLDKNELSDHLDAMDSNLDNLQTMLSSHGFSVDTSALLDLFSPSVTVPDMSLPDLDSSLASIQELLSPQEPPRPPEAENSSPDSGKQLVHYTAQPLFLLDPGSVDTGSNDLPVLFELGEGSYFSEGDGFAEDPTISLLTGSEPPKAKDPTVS
# How it was run: as §1
# SPIC = target: T8, SPIC (Homo sapiens, UniProt Q8N5J4 1-248); conditions: protein: recombinant; tags: N-terminal GST; dsDNA, one strand shown
# T8 sequence: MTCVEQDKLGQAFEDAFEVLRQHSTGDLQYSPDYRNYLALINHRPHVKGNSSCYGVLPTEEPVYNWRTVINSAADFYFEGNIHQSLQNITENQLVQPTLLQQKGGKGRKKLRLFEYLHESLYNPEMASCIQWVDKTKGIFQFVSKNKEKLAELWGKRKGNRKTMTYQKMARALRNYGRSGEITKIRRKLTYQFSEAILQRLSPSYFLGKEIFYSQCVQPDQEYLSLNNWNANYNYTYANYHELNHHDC
# How it was run: as §1
# ELF4 = ELF4 (Homo sapiens, UniProt Q99607 1-663); conditions: protein: recombinant; tags: N-terminal GST; dsDNA, one strand shown
# Sequence of ELF4 (Q99607 whole entry): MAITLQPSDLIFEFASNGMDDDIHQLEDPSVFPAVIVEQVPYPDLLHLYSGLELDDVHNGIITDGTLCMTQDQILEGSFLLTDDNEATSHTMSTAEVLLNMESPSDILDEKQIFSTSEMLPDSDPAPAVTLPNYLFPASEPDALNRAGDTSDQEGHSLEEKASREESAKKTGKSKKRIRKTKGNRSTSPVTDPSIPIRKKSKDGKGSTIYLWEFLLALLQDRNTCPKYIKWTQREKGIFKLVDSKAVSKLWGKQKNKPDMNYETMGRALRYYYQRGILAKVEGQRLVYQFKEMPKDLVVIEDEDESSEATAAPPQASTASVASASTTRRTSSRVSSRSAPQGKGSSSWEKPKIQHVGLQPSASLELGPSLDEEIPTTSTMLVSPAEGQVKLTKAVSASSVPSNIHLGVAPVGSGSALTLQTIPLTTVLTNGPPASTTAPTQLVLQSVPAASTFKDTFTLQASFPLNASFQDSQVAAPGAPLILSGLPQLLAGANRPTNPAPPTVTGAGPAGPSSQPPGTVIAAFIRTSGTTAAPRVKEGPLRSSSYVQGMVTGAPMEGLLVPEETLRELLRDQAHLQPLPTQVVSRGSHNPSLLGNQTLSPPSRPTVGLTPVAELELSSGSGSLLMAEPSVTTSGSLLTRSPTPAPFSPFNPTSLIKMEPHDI
# How it was run: as §1
# ELK4 = target: T9, ELK4 (Homo sapiens, UniProt P28324-2 1-405); conditions: protein: recombinant; tags: N-terminal GST; dsDNA, one strand shown
# T9 sequence: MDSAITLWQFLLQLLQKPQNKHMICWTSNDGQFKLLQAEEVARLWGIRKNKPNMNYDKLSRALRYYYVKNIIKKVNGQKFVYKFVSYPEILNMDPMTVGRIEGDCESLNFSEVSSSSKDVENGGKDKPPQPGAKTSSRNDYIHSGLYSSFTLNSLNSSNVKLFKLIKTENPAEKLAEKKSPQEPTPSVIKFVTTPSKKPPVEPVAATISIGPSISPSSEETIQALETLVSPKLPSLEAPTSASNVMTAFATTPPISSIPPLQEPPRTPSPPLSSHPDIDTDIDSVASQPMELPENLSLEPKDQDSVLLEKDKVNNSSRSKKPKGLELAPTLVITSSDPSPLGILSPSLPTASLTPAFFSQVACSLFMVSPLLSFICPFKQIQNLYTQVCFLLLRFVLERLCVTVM
# How it was run: as §1
# ETV2 = target: T10, ETV2 (Homo sapiens, UniProt O00321 1-342); conditions: protein: recombinant; tags: N-terminal GST; dsDNA, one strand shown
# T10 sequence: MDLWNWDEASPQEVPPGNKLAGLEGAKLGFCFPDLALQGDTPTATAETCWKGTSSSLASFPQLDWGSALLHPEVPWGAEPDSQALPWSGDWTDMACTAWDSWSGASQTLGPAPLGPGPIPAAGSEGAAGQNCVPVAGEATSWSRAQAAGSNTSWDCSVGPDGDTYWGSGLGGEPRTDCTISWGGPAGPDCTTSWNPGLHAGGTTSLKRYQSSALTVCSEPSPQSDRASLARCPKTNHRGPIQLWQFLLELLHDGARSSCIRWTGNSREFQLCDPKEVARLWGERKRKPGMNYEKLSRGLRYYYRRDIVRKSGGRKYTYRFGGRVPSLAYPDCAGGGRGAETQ
# How it was run: as §1
# ELF3 = target: T11, ELF3 (Homo sapiens, UniProt P78545 1-371); conditions: protein: recombinant; tags: N-terminal GST; dsDNA, one strand shown
# T11 sequence: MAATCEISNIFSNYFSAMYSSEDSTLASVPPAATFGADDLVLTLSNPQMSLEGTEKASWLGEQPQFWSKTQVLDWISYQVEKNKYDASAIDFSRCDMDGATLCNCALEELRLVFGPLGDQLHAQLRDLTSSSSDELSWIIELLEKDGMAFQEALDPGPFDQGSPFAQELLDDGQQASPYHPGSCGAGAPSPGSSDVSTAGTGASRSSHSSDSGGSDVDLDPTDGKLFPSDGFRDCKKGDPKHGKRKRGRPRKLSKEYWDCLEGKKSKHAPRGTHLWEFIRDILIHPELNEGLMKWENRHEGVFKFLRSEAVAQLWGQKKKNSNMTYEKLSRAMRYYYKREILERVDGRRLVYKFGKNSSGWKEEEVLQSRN
# How it was run: as §1
# CRX = CRX (Homo sapiens, UniProt O43186 1-299); conditions: protein: recombinant; tags: N-terminal GST; dsDNA, one strand shown
# Sequence of CRX (O43186 whole entry): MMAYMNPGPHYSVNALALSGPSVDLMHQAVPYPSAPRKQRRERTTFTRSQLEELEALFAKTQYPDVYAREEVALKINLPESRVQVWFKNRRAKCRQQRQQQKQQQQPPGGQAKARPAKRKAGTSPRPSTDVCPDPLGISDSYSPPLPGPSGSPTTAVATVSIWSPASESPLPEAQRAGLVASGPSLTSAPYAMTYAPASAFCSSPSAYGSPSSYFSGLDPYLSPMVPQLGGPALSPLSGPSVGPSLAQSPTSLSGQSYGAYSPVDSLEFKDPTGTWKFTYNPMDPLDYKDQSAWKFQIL
# How it was run: as §1
# ETV1 = ETV1 (Homo sapiens, UniProt P50549 1-477); conditions: protein: recombinant; tags: N-terminal GST; dsDNA, one strand shown
# Sequence of ETV1 (P50549 whole entry): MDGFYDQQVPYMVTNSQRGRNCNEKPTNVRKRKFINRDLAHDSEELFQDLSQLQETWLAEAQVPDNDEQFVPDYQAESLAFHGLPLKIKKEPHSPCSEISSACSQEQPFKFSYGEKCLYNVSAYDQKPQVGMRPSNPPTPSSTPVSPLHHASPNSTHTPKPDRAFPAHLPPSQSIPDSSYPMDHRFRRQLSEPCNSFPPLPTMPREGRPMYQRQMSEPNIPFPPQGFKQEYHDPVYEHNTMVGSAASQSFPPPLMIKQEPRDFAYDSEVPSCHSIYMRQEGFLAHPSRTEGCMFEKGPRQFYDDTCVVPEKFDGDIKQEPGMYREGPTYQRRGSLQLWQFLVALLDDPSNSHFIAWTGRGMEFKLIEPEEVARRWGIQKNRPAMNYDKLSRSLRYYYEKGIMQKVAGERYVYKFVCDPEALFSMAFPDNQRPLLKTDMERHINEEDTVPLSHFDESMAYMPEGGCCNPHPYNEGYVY
# How it was run: as §1
sequence,measurement,setting,value
GGTTTA,binding signal,FLI1,"1.12 fold enrichment (6-mer frequency, TF over GST control)"
same,binding signal,ELK1,"1.01 fold enrichment (6-mer frequency, TF over GST control)"
same,binding signal,GABPA,"1.05 fold enrichment (6-mer frequency, TF over GST control)"
same,binding signal,ERG,"1.1 fold enrichment (6-mer frequency, TF over GST control)"
same,binding signal,ELF1,"1.02 fold enrichment (6-mer frequency, TF over GST control)"
same,binding signal,EHF,"1.08 fold enrichment (6-mer frequency, TF over GST control)"
same,binding signal,SPI1,"1.09 fold enrichment (6-mer frequency, TF over GST control)"
same,binding signal,SPIB,"1.05 fold enrichment (6-mer frequency, TF over GST control)"
same,binding signal,ELK3,"1.07 fold enrichment (6-mer frequency, TF over GST control)"
same,binding signal,FEV,"1.05 fold enrichment (6-mer frequency, TF over GST control)"
same,binding signal,ETV5,"1.06 fold enrichment (6-mer frequency, TF over GST control)"
same,binding signal,HSF1,"1.29 fold enrichment (6-mer frequency, TF over GST control)"
same,binding signal,SPIC,"1.13 fold enrichment (6-mer frequency, TF over GST control)"
same,binding signal,ELF4,"1.06 fold enrichment (6-mer frequency, TF over GST control)"
same,binding signal,ELK4,"1.13 fold enrichment (6-mer frequency, TF over GST control)"
same,binding signal,ETV2,"1.15 fold enrichment (6-mer frequency, TF over GST control)"
same,binding signal,ELF3,"1.13 fold enrichment (6-mer frequency, TF over GST control)"
same,binding signal,CRX,"1.66 fold enrichment (6-mer frequency, TF over GST control)"
same,binding signal,ETV1,"1.05 fold enrichment (6-mer frequency, TF over GST control)"
